From PubChem BioAssay
Cruzain inh Det – cruzain (T. cruzi) inhibition with detergent. P25779. purified cruzain, Z-FR-AMC fluorescence, 0.01% Triton. Potency, µM, for inactives: max response, negative = inhibition, most hits filed as inhibitors. hit rate 0.43% among 200,000. AID 1478;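 note: plate controls were neutral wells for no effect and buffer without enzyme for full effect; nearly all actives have a fitted effect of over 40% in size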
Target sequence (P25779 123-467 limits assumed): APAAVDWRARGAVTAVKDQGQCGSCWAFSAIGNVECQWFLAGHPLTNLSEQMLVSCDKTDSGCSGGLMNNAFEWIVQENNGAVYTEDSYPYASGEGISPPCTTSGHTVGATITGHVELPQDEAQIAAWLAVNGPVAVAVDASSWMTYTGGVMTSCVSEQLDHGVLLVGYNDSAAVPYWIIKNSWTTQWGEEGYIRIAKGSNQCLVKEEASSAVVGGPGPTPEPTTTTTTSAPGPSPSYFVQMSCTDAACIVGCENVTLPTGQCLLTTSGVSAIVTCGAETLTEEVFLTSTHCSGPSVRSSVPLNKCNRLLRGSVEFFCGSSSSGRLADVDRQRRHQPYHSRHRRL
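Steps: dispense cruzain (1.5 nM final) in acetate buffer pH 5.5 with DTT and 0.01% Triton X-100; pin-transfer compounds; incubate 15 min RT; add Z-FR-AMC (2 uM final); read fluorescence every 30 s, using the 60 s intensity change.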
Cruzain noTriton – inhibitors of Trypanosoma cruzi cruzain without detergent; P25779; purified cruzain, Z-FR-AMC fluorescence, no detergent; hit rate 2.3% among 200,000; Potency, µM, without a hit: max response, negative = inhibition, usual class: inhibitors;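 note: plate controls were enzyme without inhibitor for no effect and buffer without enzyme for full effect; nearly all actives have a fitted effect of over 40% in size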
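Detergent-free condition (0.00005% Triton X-100) in acetate buffer pH 5.5 with DTT. 1.5 nM enzyme and compound were pre-mixed 15 min, then 2 uM Z-FR-AMC substrate added; reaction progress from fluorescence change between first and third reads (60 s).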
An asterisk follows results filed as active; ? = inconclusive. In the library only some 2.4% were active in any assay of this set; here they are far more common. Calls come from the whole dose curve; as a rule, active = well fitted curve in the direction sought with a large enough effect; inconclusive = small, poorly fitted or top-dose-only effect, or another doubt; inactive = no such curve, though single readings can be large; an effect the other way counts as inactive or inconclusive. Potency is the fitted concentration of half-maximal effect.

SMILES	Cruzain inh Det	Cruzain noTriton
Cc1cccc(NC(=O)CSc2nc(C)c(CC(=O)c3ccc(Br)cc3)c(C)c2C#N)c1C	3%	13µM*
CCc1nnc(NC(=O)c2ccc(S(=O)(=O)N3CCCCC3C)cc2)s1 (stereo not given)	3%	-5%
CCC1CCCCN1c1ccc([N+](=O)[O-])cc1/C=N/NC(=O)Cn1c2ccccc2c(=O)c2ccccc21 (stereo not given)	-1%	6.3µM*
COC(=O)c1c(C)oc2ccc(N(C(=O)Oc3ccccc3)S(=O)(=O)c3ccc(Cl)c([N+](=O)[O-])c3)cc12	-3%	7.9µM*
Cc1cc(C)nc(NC(=NCCc2c[nH]c3ccccc23)NC(=O)Nc2ccccc2)n1	-3%	?
COc1ccccc1CCNC(=O)c1ccc2c(c1)c(C)c(C)n2Cc1ccc(Cl)cc1	3%	13µM*
Nc1c(C(=O)c2ccccc2)sc2c1c(=O)[nH]c(=O)n2-c1ccccc1	-8%	11%
CCc1nnc(NC(=O)CSc2nccn2Cc2ccc(Cl)cc2)s1	-1%	6%
Cc1cc(C(=O)COc2ccc(-c3nnco3)cc2)c(C)n1Cc1ccccc1	3%	16µM*
CCOc1ccc(/C=C/c2nc(C#N)c(N3CCN(CC)CC3)o2)cc1	-9%	-3%
O=C(Nc1nc(-c2ccccc2)cs1)c1ccc2c(c1)S(=O)(=O)c1ccccc1C2=O	-4%	?
COc1cc2c(cc1NC(=O)/C=C/c1ccccc1)oc1ccccc12	0%	?
CCn1c(=O)c(C(=O)Nc2ccccc2S(N)(=O)=O)c(O)c2ccccc21	-4%	?
CC(C)(C)c1cc(C#N)cc(Br)c1OP(=O)(Oc1c(Br)cc(C#N)cc1C(C)(C)C)c1ccccc1	5%	-2%
Cc1cccc(C)c1NC(=O)Cn1nnc(-c2ccc(N3CCOCC3)cc2)n1	-4%	20µM*
O=C(CSc1ccccc1)N1CCc2c([nH]c3ccccc23)C1c1ccc(F)cc1 (stereo not given)	2%	?
Cc1ccc(NC(=O)Cn2nc(-c3ccccc3)nc(Cc3ccccc3)c2=O)cc1	1%	-12%
CCn1cnc2c(Nc3cccc(Cl)c3)nc(N[C@@H]3CCCC[C@@H]3N)nc21	-4%	9%
CCc1cccc(-n2c(=O)c3cccnc3n2CC(=O)NCc2ccccc2)c1	-13%	11%
Cc1sc2nc(CN3CCCC3)nc(N3CCN(S(=O)(=O)c4cccs4)CC3)c2c1C	0%	16µM*
Cc1nc2cnc(N3CCN(C)CC3)nc2n(C2CC2)c1=O	-23%	-17%
Cc1ccc(C(=O)c2sc3c(c2N)c(=O)[nH]c(=O)n3CCc2ccccc2)cc1	-15%	13µM*
Oc1oc(-c2ccccc2)nc1C=Nc1ccccc1	-10%	-10%
O=C1CCCCC(=O)N(c2ccccc2)c2ccccc21	4%	6%
O=[N+]([O-])c1ccc(CSc2nc3ccccc3[nH]2)cc1	-14%	-3%
SMILES	Cruzain inh Det	Cruzain noTriton
COc1ccc(/C=C2\SC(=S)N(CCC(=O)NC3=NCCS3)C2=O)cc1OC	-12%	-15%
Nc1nc(N2CCCCC2)nc(N(c2ccccc2)c2ccccc2)n1	-5%	6%
CN1CCc2nc(NC(=O)c3cccc(S(=O)(=O)N4CCc5ccccc54)c3)sc2C1	-5%	16µM*
Cc1ccc(-c2nnn3c2nc(NCC(C)c2ccccc2)c2ccccc23)cc1 (stereo not given)	0%	5µM*
COc1cccc2c1C(=O)c1c(O)c3c(c(O)c1C2=O)C[C@](O)(/C(C)=N\O)C[C@@H]3O[C@H]1C[C@H](N)[C@@H](O)[C@H](C)O1	-7%	-13%
CN1C(=O)C2(c3ccccc31)N(c1cccc(C(F)(F)F)c1)C(=O)CS2(=O)=O (stereo not given)	-3%	5µM*
O=C(NC(=S)Nn1cnc2c(cnn2-c2ccccc2)c1=O)c1ccc(Cl)cc1	-3%	2%
O=C(CNC(=O)/C(=C\c1ccc(F)cc1)NC(=O)c1ccccc1)OCc1ccccc1	18µM*	?
COC(=O)c1ccc(-c2nc3cc(N)ccc3o2)cc1	-4%	6%
CCOC(=O)CSc1nnc([C@H](Cc2ccccc2)NC(=O)OC(C)(C)C)o1	-4%	-10%
COc1cc2oc(=O)cc(-c3ccc(-c4sccc4C=O)cc3)c2c(OC)c1OC	-1%	-5%
N#Cc1ccc(-c2cccs2)nc1SCC(=O)Nc1cccc(C(F)(F)F)c1	-4%	20µM*
O=C(c1cccs1)N(Cc1cccnc1)c1nc2ccc(F)cc2s1	-2%	-1%
Cc1ccccc1NC(=O)c1ccc(N(Cc2ccccc2)S(C)(=O)=O)cc1	-5%	13%
COc1ccc(Nc2nnc(SCC(=O)Nc3cc(C)on3)s2)cc1	-5%	-25%
Cc1cc(=O)oc2c(OS(C)(=O)=O)c(OS(C)(=O)=O)ccc12	3%	6%
Cc1ccc(S(=O)(=O)Nc2cc(Cl)c3oc4c(c3c2)CCCC4)cc1	6%	?
O=C(CNc1cccc2ccccc12)N/N=C/C(Br)=C/c1ccccc1	-7%	-26%
Cc1cc(NC(=O)CSc2nnc(Nc3ccccc3)s2)no1	0%	16µM*
CCOc1ccccc1NC(=O)C1CCN(S(=O)(=O)c2ccc3[nH]c(=O)oc3c2)CC1	-2%	-1%
Cc1ccc(/C=C/C(=O)Nc2sc3c(c2C#N)CCCC3)o1	-5%	7.9µM*
COc1ccc(Cl)cc1NS(=O)(=O)c1cc(Cl)ccc1OC	-2%	2%
COc1ccc(NC(=O)c2c(-c3ccc(C)cc3)nnc3ccccc23)c(OC)c1	-3%	-2%
Cc1ccc(C)c(N2CCN(C(=O)C3CCN(c4nc(-c5ccc(C(C)C)cc5)no4)CC3)CC2)c1	1%	-2%
COc1ccc(N2C(=O)CS(=O)(=O)C23C(=O)N(Cc2ccccc2F)c2ccccc23)cc1Cl (stereo not given)	-2%	2µM*
SMILES	Cruzain inh Det	Cruzain noTriton
O=c1cnc2cncnc2n1Cc1ccc(F)cc1	1%	2%
CCC1CCCCN1C(=O)CSc1nc(-c2ccc(OC)cc2)cc(C(F)(F)F)n1 (stereo not given)	-12%	21%
Cc1ccc2[nH]c3c(NCCCN4CCCC4=O)ncnc3c2c1	-24%	-24%
CCOc1ccc(S(=O)(=O)N(CC(=O)Nc2ccc3c(c2)OCO3)c2ccc(C)cc2)cc1	-8%	1%
COc1ccc(S(=O)(=O)Nc2ccc(-c3cn4c(C)csc4n3)cc2)cc1	-4%	25µM*
CCn1c(C(=O)Nc2c(C)cccc2C)cc2sc(Cl)cc21	-4%	9%
O=C(NNc1nc2ccc(Cl)cc2s1)c1cc(-c2cccs2)nc2ccccc12	2%	7.9µM*
COC(=O)CN(C#N)c1nc(NC(C)C)nc(OC)n1	22µM*	20µM*
Cc1nn(-c2ccccc2)c(C)c1/C=N/Nc1nc2ccccc2[nH]1	?	25µM*
COc1cccc(/C=C/c2nc(C#N)c(N3CCN(C)CC3)o2)c1	25µM*	3.2µM*
O=C(CSc1nc2cc(S(=O)(=O)N3CCOCC3)ccc2o1)NC1CCCc2ccccc21 (stereo not given)	-3%	25µM*
Cc1c(Cl)cccc1NC(=O)CSc1ncccc1C(=O)Oc1ccccc1Cl	1%	-16%
CC(=O)Oc1ccc(C(=O)[C@H]2[C@H]3C(=O)N(c4ccccc4)C(=O)[C@H]3[C@@H]3C=CC=NN32)cc1	0%	19%
COc1ccc2c(c1)C(=O)[C@H](OC(=O)NCCc1ccc(OC)c(OC)c1)[C@@H](c1ccc(OC)c(Br)c1)O2	-8%	5%
Cc1cc(C)nc(N/N=C/c2ccccc2)n1	-6%	-3%
O=C1NC(=Nc2ccc(Cl)cc2)/C(=C/c2ccco2)S1	-21%	5µM*
Cc1cccc(NC(=O)CSc2nc3ccccc3c3nc(CCn4cncc4C)nn23)c1	-1%	3%
CCN(CC)CCCNC(=O)C1CCN(S(C)(=O)=O)CC1	1%	-3%
COc1ccc(C(=O)c2ccc(Cl)cc2)cc1	-3%	6%
